Assay results published in publication PMC9911399, “Two distinct binding modes provide the RNA-binding protein RbFox with extraordinary sequence specificity”.
Changes are numbered by the printed parent chain; changes in the protein carry UniProt numbers. In all, about 16,000 sequences were measured (“ka relative to ugcaugu”: median about 0.096, highest 2% from about 0.35 on). The sample holds the highest values, similar sequences and a random draw of the others, so the mix is not that of the screen.

T1: RBFOX1 RRM RbFoxmut (Fox-RRM*) (Homo sapiens, UniProt Q9NWB1 109-208, R118D;E147R;N151S;E152T)
T1 sequence: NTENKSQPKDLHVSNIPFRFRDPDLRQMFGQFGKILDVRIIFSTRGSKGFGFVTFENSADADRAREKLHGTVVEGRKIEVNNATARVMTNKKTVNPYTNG

B1: UCUGGGU (DNA:RNA)
RNA: GGGAGACCGGAAUUCAGAUUGUCCUCUGGGUUUAAAUCCCGUCGUAGCCACCA
DNA 1: CAATCTGAATTCCGGTCTCCC
DNA 2: TGGTGGCTACGACGGGATT
B2: GUGGUUC (DNA:RNA)
RNA: B1 RNA with U25G, C26U, U27G, G29U, G30U, U31C
DNA 1: CAATCTGAATTCCGGTCTCCC
DNA 2: TGGTGGCTACGACGGGATT
B3: AGCGCCG (DNA:RNA)
RNA: B1 RNA with U25A, C26G, U27C, G29C, G30C, U31G
DNA 1: CAATCTGAATTCCGGTCTCCC
DNA 2: TGGTGGCTACGACGGGATT
B4: ACACACC (DNA:RNA)
RNA: B1 RNA with U25A, U27A, G28C, G29A, G30C, U31C
DNA 1: CAATCTGAATTCCGGTCTCCC
DNA 2: TGGTGGCTACGACGGGATT
B5: UGUGUAA (DNA:RNA)
RNA: B1 RNA with C26G, G29U, G30A, U31A
DNA 1: CAATCTGAATTCCGGTCTCCC
DNA 2: TGGTGGCTACGACGGGATT
B6: CAACCGG (DNA:RNA)
RNA: B1 RNA with U25C, C26A, U27A, G28C, G29C, U31G
DNA 1: CAATCTGAATTCCGGTCTCCC
DNA 2: TGGTGGCTACGACGGGATT
B7: CUACAAU (DNA:RNA)
RNA: B1 RNA with U25C, C26U, U27A, G28C, G29A, G30A
DNA 1: CAATCTGAATTCCGGTCTCCC
DNA 2: TGGTGGCTACGACGGGATT
B8: CGGCAAU (DNA:RNA)
RNA: B1 RNA with U25C, C26G, U27G, G28C, G29A, G30A
DNA 1: CAATCTGAATTCCGGTCTCCC
DNA 2: TGGTGGCTACGACGGGATT
B9: UUGGUUU (DNA:RNA)
RNA: B1 RNA with C26U, U27G, G29U, G30U
DNA 1: CAATCTGAATTCCGGTCTCCC
DNA 2: TGGTGGCTACGACGGGATT
B10: CGUUGUA (DNA:RNA)
RNA: B1 RNA with U25C, C26G, G28U, G30U, U31A
DNA 1: CAATCTGAATTCCGGTCTCCC
DNA 2: TGGTGGCTACGACGGGATT
B11: ACAUGUA (DNA:RNA)
RNA: B1 RNA with U25A, U27A, G28U, G30U, U31A
DNA 1: CAATCTGAATTCCGGTCTCCC
DNA 2: TGGTGGCTACGACGGGATT
B12: GUCCGUA (DNA:RNA)
RNA: B1 RNA with U25G, C26U, U27C, G28C, G30U, U31A
DNA 1: CAATCTGAATTCCGGTCTCCC
DNA 2: TGGTGGCTACGACGGGATT
B13: GUUUGUA (DNA:RNA)
RNA: B1 RNA with U25G, C26U, G28U, G30U, U31A
DNA 1: CAATCTGAATTCCGGTCTCCC
DNA 2: TGGTGGCTACGACGGGATT
B14: GAUUGUA (DNA:RNA)
RNA: B1 RNA with U25G, C26A, G28U, G30U, U31A
DNA 1: CAATCTGAATTCCGGTCTCCC
DNA 2: TGGTGGCTACGACGGGATT
B15: CUAUGUA (DNA:RNA)
RNA: B1 RNA with U25C, C26U, U27A, G28U, G30U, U31A
DNA 1: CAATCTGAATTCCGGTCTCCC
DNA 2: TGGTGGCTACGACGGGATT
B16: GGAUGUA (DNA:RNA)
RNA: B1 RNA with U25G, C26G, U27A, G28U, G30U, U31A
DNA 1: CAATCTGAATTCCGGTCTCCC
DNA 2: TGGTGGCTACGACGGGATT
B17: CGAUGUA (DNA:RNA)
RNA: B1 RNA with U25C, C26G, U27A, G28U, G30U, U31A
DNA 1: CAATCTGAATTCCGGTCTCCC
DNA 2: TGGTGGCTACGACGGGATT
B18: GUAUGUA (DNA:RNA)
RNA: B1 RNA with U25G, C26U, U27A, G28U, G30U, U31A
DNA 1: CAATCTGAATTCCGGTCTCCC
DNA 2: TGGTGGCTACGACGGGATT
B19: GCAUGUA (DNA:RNA)
RNA: B1 RNA with U25G, U27A, G28U, G30U, U31A
DNA 1: CAATCTGAATTCCGGTCTCCC
DNA 2: TGGTGGCTACGACGGGATT
B20: GAAUGUA (DNA:RNA)
RNA: B1 RNA with U25G, C26A, U27A, G28U, G30U, U31A
DNA 1: CAATCTGAATTCCGGTCTCCC
DNA 2: TGGTGGCTACGACGGGATT
B21: GCAUAUA (DNA:RNA)
RNA: B1 RNA with U25G, U27A, G28U, G29A, G30U, U31A
DNA 1: CAATCTGAATTCCGGTCTCCC
DNA 2: TGGTGGCTACGACGGGATT
B22: AGACUAU (DNA:RNA)
RNA: B1 RNA with U25A, C26G, U27A, G28C, G29U, G30A
DNA 1: CAATCTGAATTCCGGTCTCCC
DNA 2: TGGTGGCTACGACGGGATT
B23: CGUCGCC (DNA:RNA)
RNA: B1 RNA with U25C, C26G, G28C, G30C, U31C
DNA 1: CAATCTGAATTCCGGTCTCCC
DNA 2: TGGTGGCTACGACGGGATT
B24: UCACCUC (DNA:RNA)
RNA: B1 RNA with U27A, G28C, G29C, G30U, U31C
DNA 1: CAATCTGAATTCCGGTCTCCC
DNA 2: TGGTGGCTACGACGGGATT
B25: AAAAUUC (DNA:RNA)
RNA: GGGAGACCGGAAUUCAGAUUGUCCAAAAUUCUUAAAUCCCGUCGUAGCCACCA
DNA 1: CAATCTGAATTCCGGTCTCCC
DNA 2: TGGTGGCTACGACGGGATT
B26: GUAAUGG (DNA:RNA)
RNA: B25 RNA with A25G, A26U, U30G, C31G
DNA 1: CAATCTGAATTCCGGTCTCCC
DNA 2: TGGTGGCTACGACGGGATT
B27: GUUAUGG (DNA:RNA)
RNA: B25 RNA with A25G, A26U, A27U, U30G, C31G
DNA 1: CAATCTGAATTCCGGTCTCCC
DNA 2: TGGTGGCTACGACGGGATT
B28: GAAUGGG (DNA:RNA)
RNA: B25 RNA with A25G, A28U, U29G, U30G, C31G
DNA 1: CAATCTGAATTCCGGTCTCCC
DNA 2: TGGTGGCTACGACGGGATT
B29: CGUAUGG (DNA:RNA)
RNA: B25 RNA with A25C, A26G, A27U, U30G, C31G
DNA 1: CAATCTGAATTCCGGTCTCCC
DNA 2: TGGTGGCTACGACGGGATT
B30: GAAAUGG (DNA:RNA)
RNA: B25 RNA with A25G, U30G, C31G
DNA 1: CAATCTGAATTCCGGTCTCCC
DNA 2: TGGTGGCTACGACGGGATT
B31: CGAAUGG (DNA:RNA)
RNA: B25 RNA with A25C, A26G, U30G, C31G
DNA 1: CAATCTGAATTCCGGTCTCCC
DNA 2: TGGTGGCTACGACGGGATT
B32: AGAUUGG (DNA:RNA)
RNA: B25 RNA with A26G, A28U, U30G, C31G
DNA 1: CAATCTGAATTCCGGTCTCCC
DNA 2: TGGTGGCTACGACGGGATT
B33: AGAAUGG (DNA:RNA)
RNA: B25 RNA with A26G, U30G, C31G
DNA 1: CAATCTGAATTCCGGTCTCCC
DNA 2: TGGTGGCTACGACGGGATT
B34: AGAAUUG (DNA:RNA)
RNA: B25 RNA with A26G, C31G
DNA 1: CAATCTGAATTCCGGTCTCCC
DNA 2: TGGTGGCTACGACGGGATT
B35: GGUAUGG (DNA:RNA)
RNA: B25 RNA with A25G, A26G, A27U, U30G, C31G
DNA 1: CAATCTGAATTCCGGTCTCCC
DNA 2: TGGTGGCTACGACGGGATT
B36: GGAAUGG (DNA:RNA)
RNA: B25 RNA with A25G, A26G, U30G, C31G
DNA 1: CAATCTGAATTCCGGTCTCCC
DNA 2: TGGTGGCTACGACGGGATT
B37: GUAUGGU (DNA:RNA)
RNA: B1 RNA with U25G, C26U, U27A, G28U
DNA 1: CAATCTGAATTCCGGTCTCCC
DNA 2: TGGTGGCTACGACGGGATT

These binders were tested against T1, RBFOX1 RRM RbFoxmut (Fox-RRM*) (assay: EMSA; HiTS-Eq, 1 nM pool, 10 min; buffer printed only for the single-RNA assays: 10 mM Tris pH 7.5, 150 mM NaCl, 3.4 mM EDTA, 0.001% NP-40, 30 C). Conditions: tags: His6 N-terminal (pET28a); label: 5' 32P.
Outline: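 Purified wild-type or mutant RbFox RRM at increasing concentrations was equilibrated with 1 nM of 5′-radiolabelled RNA carrying 7 randomized nucleotides for 10 min in 50 µL. Unbound RNA was separated by 8% native PAGE and sequenced. Relative association constants came from read-count changes of each RNA species compared with the control reaction, normalised to the cognate motif.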

Row | Binder | binding signal
1 | B1 | 0.0963 KA relative to UGCAUGU
2 | B2 | 0.283 KA relative to UGCAUGU
3 | B3 | 0.116 KA relative to UGCAUGU
4 | B4 | 0.0425 KA relative to UGCAUGU
5 | B5 | 0.111 KA relative to UGCAUGU
6 | B6 | 0.0516 KA relative to UGCAUGU
7 | B7 | 0.0289 KA relative to UGCAUGU
8 | B8 | 0.053 KA relative to UGCAUGU
9 | B9 | 0.1 KA relative to UGCAUGU
10 | B10 | 0.258 KA relative to UGCAUGU
11 | B11 | 0.2 KA relative to UGCAUGU
12 | B12 | 0.12 KA relative to UGCAUGU
13 | B13 | 0.446 KA relative to UGCAUGU
14 | B14 | 0.284 KA relative to UGCAUGU
15 | B15 | 0.198 KA relative to UGCAUGU
16 | B16 | 0.285 KA relative to UGCAUGU
17 | B17 | 0.202 KA relative to UGCAUGU
18 | B18 | 0.63 KA relative to UGCAUGU
19 | B19 | 1.04 KA relative to UGCAUGU

Row | Binder | binding signal
20 | B20 | 1.18 KA relative to UGCAUGU
21 | B21 | 0.169 KA relative to UGCAUGU
22 | B22 | 0.0902 KA relative to UGCAUGU
23 | B23 | 0.0841 KA relative to UGCAUGU
24 | B24 | 0.0699 KA relative to UGCAUGU
25 | B25 | 0.0842 KA relative to UGCAUGU
26 | B26 | 0.0836 KA relative to UGCAUGU
27 | B27 | 0.123 KA relative to UGCAUGU
28 | B28 | 0.21 KA relative to UGCAUGU
29 | B29 | 0.261 KA relative to UGCAUGU
30 | B30 | 0.0639 KA relative to UGCAUGU
31 | B31 | 0.72 KA relative to UGCAUGU
32 | B32 | 0.125 KA relative to UGCAUGU
33 | B33 | 0.541 KA relative to UGCAUGU
34 | B34 | 0.129 KA relative to UGCAUGU
35 | B35 | 0.419 KA relative to UGCAUGU
36 | B36 | 0.724 KA relative to UGCAUGU
37 | B37 | 0.325 KA relative to UGCAUGU
